Test results reported in PubChem BioAssay (NCI).
This is part of a sample that, as a whole, favours compounds with a hit. Of some 83,000 tested, about 20% had one in any assay.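 48-hour exposure, single concentration, 96-well plates; percent growth endpoint where 0 means no net growth. Active: below 10.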 Activity calls are given as the source filed them.

Assays:
Assay in all cases: NCI-60 one-dose screen, 48 h (100 = growth as untreated, 0 = no growth, -100 = all killed)
Settings in all cases: 10 µM unless noted
[1] = tested on: NCI-H23 lung
[2] = tested on: NCI-H226 lung
[3] = tested on: NCI-H322M lung
[4] = tested on: HOP-62 NSCLC
[5] = tested on: NCI-H460 lung
[6] = tested on: HOP-92 NSCLC
[7] = tested on: NCI-H522 lung
[8] = tested on: A549/ATCC NSCLC
[9] = tested on: 786-0 renal
[10] = tested on: COLO 205 colon
[11] = tested on: DU-145 prostate
[12] = tested on: K-562 leukemia
[13] = tested on: MALME-3M melanoma
[14] = tested on: MDA-MB-231 breast
[15] = tested on: RXF 393 renal
[16] = tested on: SF-268 CNS
[17] = tested on: SF-295 CNS
[18] = tested on: SF-539 CNS
[19] = tested on: UACC-257 melanoma
[20] = tested on: M14 melanoma

Measured: growth

CC(=O)NC(CCc1ccc(Cl)c(Cl)c1)c1cccc(O)c(=O)c1 (stereo not given)
active: [2] -13.8% | [3] 5% | [5] 3.68% | [6] 4.89% | [8] 8.58% | [13] -17.9% | [16] 8.61% | [17] -22.2% | [18] 2.57% | [19] -11% | [20] -44.2%
inactive: [1] 21.8% | [4] 10.3% | [7] 15.7% | [9] 10.2% | [10] 16.7% | [11] 16.6% | [12] 11.2% | [14] 28.3% | [15] 18.6%

C=COC(=O)C(C)(C)C
inactive: [1] 102% | [2] 109% | [3] 104% | [4] 104% | [5] 104% | [6] 71.7% | [7] 93.7% | [8] 105% | [9] 96.2% | [10] 104% | [11] 110% | [12] 103% | [13] 95.5% | [14] 113% | [15] 105% | [16] 103% | [17] 93.1% | [18] 102% | [19] 107% | [20] 107%

O=C(c1ccccc1)c1ccc(-c2ccc(O)cc2)cc1
active: [15] -4.28%
inactive: [1] 66.1% | [2] 89.3% | [3] 37.8% | [4] 43% | [5] 43.8% | [6] 71.7% | [7] 25.8% | [8] 38.6% | [9] 72.8% | [10] 142% | [11] 69.8% | [12] 90.2% | [13] 84% | [14] 55.4% | [16] 67.4% | [17] 29.6% | [18] 79.5% | [19] 25.3% | [20] 25.8%

CCC(C)C1CCC(O)CC1 (stereo not given)
inactive: [1] 96.3% | [2] 101% | [3] 100% | [4] 110% | [5] 108% | [6] 102% | [7] 101% | [8] 103% | [9] 100% | [10] 112% | [11] 101% | [12] 99.2% | [13] 32.8% | [14] 112% | [15] 108% | [16] 99.3% | [17] 105% | [18] 94.8% | [19] 103% | [20] 99%

NCC(O)C(O)C(O)C(O)CO (stereo not given)
inactive: [1] 98.2% | [2] 93.4% | [3] 100% | [4] 91.4% | [5] 102% | [6] 80.7% | [7] 102% | [8] 78.4% | [9] 99.2% | [10] 101% | [11] 101% | [12] 103% | [13] 90.5% | [14] 91.9% | [15] 109% | [16] 96.2% | [17] 106% | [18] 101% | [19] 85% | [20] 93.9%

S=C(Sc1ccc(Cl)cc1)Sc1ccc(Cl)cc1
inactive: [1] 21.8% | [3] 106% | [4] 47.9% | [5] 67.1% | [8] 45.5% | [11] 17.2% | [17] 66% | [18] 37.6% | [19] 88%
active: [2] -52.5% | [6] -4.66% | [7] -83% | [9] -14.5% | [10] -54% | [12] -44% | [13] -52.8% | [14] -29.5% | [15] -85.5% | [16] -1.56% | [20] -45.1%

COc1cc(OC)c2cc(C(=O)c3ccc(C#N)cc3)c(=O)oc2c1
inactive: [1] 96.9% | [2] 92.2% | [3] 92.3% | [4] 88.6% | [5] 107% | [6] 107% | [7] 93.1% | [8] 99% | [9] 84% | [10] 117% | [11] 102% | [12] 85.1% | [13] 95.7% | [14] 79.3% | [15] 109% | [16] 88.1% | [17] 97.2% | [18] 82.5% | [19] 102% | [20] 105%

Clc1ccc(/C=C/c2ccccn2)cc1
inactive: [1] 91.2% | [2] 101% | [3] 107% | [4] 94.7% | [5] 104% | [6] 56.3% | [7] 87.1% | [8] 92.2% | [9] 98.1% | [10] 105% | [11] 109% | [12] 107% | [13] 108% | [14] 98.9% | [15] 116% | [16] 91.3% | [17] 100% | [18] 94.2% | [19] 103% | [20] 101%
